High-throughput results as filed in PubChem BioAssay.
DUX4 inh: DUX4-mediated transcription inhibition | 293T-iDUX4 ZSCAN4-Gaussia luciferase reporter, 24 h; stronger effect = lower value | activity change, negative = inhibition, % (concentration not given with the values) | 0.8% of 37,000 active | AID 1224904;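 active = mean inhibition of at least 10% in the main channel, exceeding the control channel by a set limit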
Each line names hits and unclear results; the compound was inactive in the other large screens; ! = a repeat was not active. Only a selection was taken, and hits are over-represented in it overall.

CN(C)C(=O)c1ccc(-c2ccc([C@H]3[C@H]4CN(CCC(F)(F)F)CCCCN4[C@H]3CO)cc2)cc1	none
O=C(C[C@H]1CC[C@H]2[C@@H](COC[C@H](O)CN2Cc2cccc(F)c2)O1)NCCc1ccncc1	none
CCCC(=O)N1CCC2(CC1)CN(Cc1ccc(Cl)cc1)[C@@H](CO)c1[nH]c3cc(OC)ccc3c12	DUX4 inh -50
COCC(=O)N1CC[C@@H]2[C@H]1c1cc(C#Cc3ccc(OC)cc3)ccc1N[C@@H]2CO	DUX4 inh -18.1
CCCNC(=O)N1[C@H](CO)[C@H]2c3ccccc3N(C)C[C@H]21	none
O=S(=O)(c1ccccc1)N1CCCCN2[C@H](C1)[C@@H](c1ccc(-c3ccccc3)cc1)[C@@H]2CO	none
CN(C)C(=O)[C@@H]1[C@@H](CO)[C@@H]2Cn3c(ccc(C4=CCCCC4)c3=O)[C@@H]2N1Cc1ccc2c(c1)OCO2	DUX4 inh -15
COc1ccccc1CN1C[C@@H]2N[C@H](C1)C2c1ccc(-c2ccncc2)cc1 (some centres not stated)	DUX4 inh -13.9!
COc1cccc(C(=O)Nc2ccc3c(c2)C(=O)N(C)[C@H]2CC[C@H](CC(=O)NCC(F)(F)F)O[C@@H]2CO3)c1	none
CCC(=O)N1CC[C@@H]2[C@H](CO)Nc3ccc(C#Cc4ccc(OC)cc4)cc3[C@@H]21	none
CC(=O)N(C)C[C@H]1OCc2ccccc2-c2c(n(C)c3ccccc23)C(=O)N([C@H](C)CO)C[C@@H]1C	none
O=C(c1ccc2c(c1)OCO2)N1CC[C@@H]2[C@H](CO)Nc3ccc(C#Cc4ccccc4)cc3[C@@H]21	DUX4 inh -54.2
N#C[C@@H]1[C@@H](c2ccc(-c3cccc(F)c3)cc2)[C@@H](CO)N1C(=O)NC1CCCC1	none
C[C@@H]1CN([C@@H](C)CO)C(=O)c2c(c3ccccc3n2C)-c2ccccc2CO[C@@H]1CN(C)Cc1ccc(Cl)c(Cl)c1	none
CO[C@H]1CC[C@H]2CCOc3ccc(C#N)cc3C(=O)N(C)C[C@@H](C)C(=O)N(C)C[C@@H]1O2	none
C[C@@H]1CN([C@@H](C)CO)C(=O)c2c(c3ccccc3n2C)-c2ccccc2CO[C@@H]1CN(C)C(=O)Nc1cccc(Cl)c1Cl	DUX4 inh -35
CO[C@@H]1CN(C)C(=O)c2ccc(NS(=O)(=O)CC(F)(F)F)cc2OC[C@@H](C)N(C(=O)c2ccc3c(c2)OCO3)C[C@@H]1C	none
CC(C)[C@@H]1CC=CC[C@H](C)Oc2ccccc2C(=O)N(C)[C@@H](Cc2ccccc2)C(=O)N1 (mixture of isomers)	none
CN(C)C(=O)c1ccc(-c2ccc(C3[C@@H]4CN(Cc5nccs5)C[C@H]3N4)cc2)cc1 (some centres not stated)	none
C[C@@H]1CN([C@H](C)CO)C(=O)c2c(c3ccccc3n2C)-c2ccccc2CO[C@H]1CN(C)C(=O)Nc1ccccc1C(F)(F)F	none
Cc1ccccc1-c1ccc(C2[C@@H]3CN(S(=O)(=O)c4ccccc4C)C[C@H]2N3)cc1 (some centres not stated)	DUX4 inh -36!
N#Cc1ccc(-c2ccc3c(c2)[C@@H]2[C@@H](CCN2C(=O)Cc2ccccc2)[C@H](CO)N3)cc1	none
OC[C@@H]1[C@H](c2ccc(-c3cccc(F)c3)cc2)[C@@H]2CN(Cc3cncnc3)CCCCN12	none
CCNC(=O)[C@H]1[C@H](CO)[C@H]2Cn3c(ccc(C4=CCCCC4)c3=O)[C@H]2N1Cc1ccc2c(c1)OCO2	none
COc1ccc(CN2CC3(C2)CN(Cc2ccc4c(c2)OCO4)[C@H](CO)c2[nH]c4cc(OC)ccc4c23)cc1	DUX4 inh -58
COc1ccccc1-c1ccc(C2[C@@H]3CN(C(=O)c4ccncc4)C[C@H]2N3)cc1 (some centres not stated)	none
OC[C@H]1[C@H](c2ccc(-c3ccccc3F)cc2)[C@@H]2CN(Cc3ccncc3)CCCCN12	none
Cc1ccccc1-c1ccc([C@H]2[C@H]3CN(C(=O)Cc4ccccn4)CC(=O)N3[C@H]2CO)cc1	none
O=C(c1ccccc1F)N1CC[C@@H]2[C@@H](CO)Nc3ccc(C#Cc4ccccc4F)cc3[C@@H]21	none
CCCNC(=O)[C@@H]1[C@@H](CO)[C@@H]2Cn3c(ccc(-c4ccc(OC)cc4)c3=O)[C@H]1N2CC	none
O=C(CN1CCOCC1)N1CC[C@H]2[C@H](CO)Nc3ccc(-c4ccccc4)cc3[C@H]21	none
COc1ccc2c3c([nH]c2c1)[C@@H](CO)N(Cc1ccccc1F)CC31CN(C)C1	none
C[C@@H]1CN([C@@H](C)CO)C(=O)c2ccccc2-c2ccccc2CO[C@@H]1CN(C)Cc1ccc(-c2ccccc2)cc1	DUX4 inh -29
O=C(C[C@@H]1CC[C@H]2[C@@H](COC[C@H](O)CN2C(=O)Nc2ccc(Cl)c(Cl)c2)O1)NCc1ccc(F)cc1	none
O=C(C[C@H]1CC[C@@H]2[C@H](COC[C@H](O)CN2CC2CCOCC2)O1)N1CCOCC1	none
COc1ccc(S(=O)(=O)N(C)C[C@H]2Oc3ccc(NC(=O)Cc4cn(C)c5ccccc45)cc3C(=O)N([C@H](C)CO)C[C@H]2C)cc1	none
COc1cccc(C#Cc2ccc3c(c2)[C@H]2[C@H](CCN2C(=O)c2ccc(F)cc2)[C@H](CO)N3)c1	none
CCCNC(=O)Nc1ccc2c(c1)C(=O)N(C)[C@@H]1CC[C@H](CC(=O)NCCCN(C)C)O[C@@H]1CO2	none
C[C@@H]1CN([C@@H](C)CO)C(=O)Cc2cc(NC(=O)Cc3cn(C)c4ccccc34)ccc2O[C@H]1CN(C)S(=O)(=O)c1cccs1	none
CCC(=O)N1C[C@@H](O)COC[C@@H]2O[C@@H](CC(=O)NCc3cc(F)cc(F)c3)CC[C@H]21	none
CCC(=O)N1CC[C@@H]2[C@@H](CO)Nc3ccc(-c4cccc(C#N)c4)cc3[C@@H]21	none
CCCN(C)C[C@H]1OCc2cnnn2CCCC(=O)N([C@@H](C)CO)C[C@H]1C	none
OC[C@@H]1[C@@H](c2ccc(-c3cccc(F)c3)cc2)[C@H]2CN(CCC(F)(F)F)CCCCN12	DUX4 inh -35
COc1ccc2c3c(n(C)c2c1)[C@H](CO)N(C(C)=O)CC31CN(C(=O)c2ccccc2)C1	DUX4 inh -30
CCCC#Cc1ccc2c(c1)[C@H]1[C@H](CCN1C(=O)C1CCCCC1)[C@@H](CO)N2	none
OC[C@@H]1[C@H](c2ccc(-c3cccc(F)c3)cc2)[C@H]2CN(Cc3cncnc3)CCCCN12	none
CCCNC(=O)N1CC2(C1)CN(C(=O)COC)[C@H](CO)c1c2c2ccc(OC)cc2n1C	none
O=C(C[C@@H]1C[C@H]2c3cc(NC(=O)Nc4ccccc4F)ccc3O[C@H]2[C@H](CO)O1)NCc1cc(F)ccc1F	DUX4 inh -52
COCC#Cc1ccc([C@@H]2[C@@H](CO)N3CCCCN(Cc4cccnc4)C[C@H]23)cc1	none
CCS(=O)(=O)N1CC2(CN(Cc3ccc4c(c3)OCO4)[C@@H](CO)c3[nH]c4cc(OC)ccc4c32)C1	none
COc1ccc(NC(=O)N2C[C@@H]3N[C@H](C2)C3c2ccc(-c3cncnc3)cc2)cc1 (some centres not stated)	none
CN(C)C(=O)c1cccc(-c2ccc(C3[C@@H]4CN(Cc5cocn5)C[C@H]3N4)cc2)c1 (some centres not stated)	none
COc1ccc2c3c([nH]c2c1)[C@H](CO)N(Cc1ccc(Cl)cc1)CC31CCN(C(=O)CN(C)C)CC1	none
CN1[C@@H]2c3ccc(-c4ccccc4)c(=O)n3C[C@H]1[C@H](CO)[C@H]2C(=O)NCC1CCCCC1	none
O=C(C[C@@H]1CC[C@H]2[C@@H](COC[C@@H](O)CN2C(=O)c2ccc(F)cc2)O1)Nc1nccs1	none
